Six1-Eya2 inh: Six1/Eya2 interaction inhibition; Q15475+O00167; hit rate 0.56% among 360,000; activity change, % (test concentration not listed); AlphaScreen GST-Six1/His-Eya2 binding, biochemical; stronger effect = lower value; AID 651725; in the data active = activity change below about -65%; inconclusive = mostly about -30% to -63%
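AlphaScreen with GST-Six1 and His-Eya2 (5X mix: 250 nM and 500 nM), glutathione donor and nickel acceptor beads; buffer 50 mM Tris pH 8.0, 300 mM NaCl, 1 mM TCEP; 1 h at 37 C in the dark.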
CtBP-E1A blk: blocks the CtBP interaction with E1A; hit rate 0.49% among 340,000; AID 651724; AlphaScreen GST-E1A/His-CtBP binding, 1536-well; stronger effect = lower value; activity change, % (concentration not given with the values); in the data active = activity change below about -65%; inconclusive = mostly about -30% to -63%
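Homogeneous bead-based format: GST-tagged E1A captured on glutathione donor beads, His-tagged CtBP on nickel acceptor beads; compounds precede bead addition by 2 h at 37 °C.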
VP16 counter: inhibits Gal4-VP16 luciferase reporter, ROR gamma counter-screen | Drosophila S2 Gal4-VP16 UAS-luciferase, luminescence, 20 h | hit rate 3.5% among 310,000 | Potency, µM (top dose mostly 53.6 µM), for inactives: at the top dose activity, negative = inhibition, usual class: inhibitors | AID 2546;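 note: Gal4-VP16 expression switched on by copper sulfate through the metallothionein promoter; potency is the fitted concentration of half-maximal effect; nearly all actives have a fitted effect of over 50% in size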
RORg inh: blocks mouse ROR gamma transcriptional activity; Drosophila S2 Gal4-RORgamma UAS-luciferase reporter, 20 h; Potency, µM (doses to about 53.6 µM), for inactives: at the top dose activity change, negative = inhibition, hits mostly inhibitors; hit rate 5.4% among 310,000; AID 2551; note: potency is the fitted concentration of half-maximal effect; nearly all actives have a fitted effect of over 60% in size
Target sequence (P51450 whole entry, looked up, the tested form may be a part): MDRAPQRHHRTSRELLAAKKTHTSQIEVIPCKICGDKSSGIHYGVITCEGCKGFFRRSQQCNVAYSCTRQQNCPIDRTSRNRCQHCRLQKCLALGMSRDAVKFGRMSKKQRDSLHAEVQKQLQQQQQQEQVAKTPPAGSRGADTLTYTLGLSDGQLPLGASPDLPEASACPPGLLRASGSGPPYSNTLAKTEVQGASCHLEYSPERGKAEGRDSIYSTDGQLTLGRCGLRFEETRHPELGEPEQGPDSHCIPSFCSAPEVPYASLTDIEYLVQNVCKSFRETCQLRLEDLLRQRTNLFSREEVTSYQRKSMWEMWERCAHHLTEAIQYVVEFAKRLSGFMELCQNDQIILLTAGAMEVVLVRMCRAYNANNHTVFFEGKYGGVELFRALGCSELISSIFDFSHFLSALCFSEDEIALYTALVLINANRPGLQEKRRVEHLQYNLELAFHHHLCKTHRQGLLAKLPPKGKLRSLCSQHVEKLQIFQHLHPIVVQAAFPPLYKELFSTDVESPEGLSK
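Schneider cells (Drosophila), stable Gal4 DBD–ROR gamma + UAS-luc; 1 hr cmpd preincubation; Cu2+ induction 700 uM final; 20 hr ambient; luminescence.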
PKM2 activator: increases activity of human pyruvate kinase M2; Potency, µM (series often up to 57.5 µM), for inactives: at the highest dose activation, actives largely listed as activators; purified PKM2, Kinase-Glo ATP luminescence, activation; response scale: 0% is enzyme alone, no compound; hit rate 0.34% among 260,000; note: potency is the fitted concentration of half-maximal effect; nearly all actives have a fitted effect of over 55% in size
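ATP formation by purified human PK-M2, quantified via coupled luciferase luminescence after 1 h at room temperature with 0.1 mM ADP and 0.5 mM PEP final.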
An asterisk follows results filed as active; ? = inconclusive; / = no result shown; [ ] = dose if it differs, or a comment. Compounds with a hit are over-represented: about 5.6% of the library has one in this group of screens. Unless noted, calls come from the whole dose curve; as a rule, active = well fitted curve in the direction sought with a large enough effect; inconclusive = small, poorly fitted or top-dose-only effect, or another doubt; inactive = no such curve, though single readings can be large; an effect the other way counts as inactive or inconclusive. % is set by controls: 0 for no effect and ±100 for the full control effect.

SMILES | Six1-Eya2 inh | CtBP-E1A blk | VP16 counter | RORg inh | PKM2 activator
O=C(NCCc1ccccc1C(F)(F)F)C1CCC(=O)N(C2CC2)C1 (stereo not drawn) | 7 | 15 | 2% | -39% | 2%
COc1cc2[nH]c(=S)n(Cc3ccc(C)cc3)c(=O)c2cc1OC | -4 | -12 | 3.2µM* | 1.8µM* | 0%
Cc1ccc(NC(=O)c2ccc(=O)[nH]n2)cc1S(=O)(=O)Nc1ccccc1Cl | -26 | / | / | / | /
Cc1ccc(/C=N/n2c(C3CCCCC3)n[nH]c2=S)cc1 | -10 | -17 | 7.1µM* | 2.5µM* | /
CCOC(=O)c1sc2nc(C)[nH]c(=S)c2c1C | -4 | 2 | 0.79µM* | 0.56µM* | 4%
Cc1cc(C)nc(Nc2n[nH]c(-c3ccc(C(C)(C)C)cc3)n2)n1 | -4 | -1 | 5% | 10µM* | 7%
COc1ccc(-c2cc(C(=O)OCc3ccccn3)c3ccccc3n2)cc1 | 43 | -13 | -8% | -9% | /
N#CC1=C(N)Oc2n[nH]c(-c3cccnc3)c2C1c1ccc([N+](=O)[O-])o1 (stereo not drawn) | -15 | -8 | ? | 6.3µM* | /
Cc1cc(C)nc(SCC(=O)N2CCc3ccccc32)n1 | 12 | 6 | / | / | /
CN(C)c1ccc(-c2nc3cc(N)ccc3o2)cc1 | -3 | 4 | 7.1µM* | 7.9µM* | 0%[11.5 µM]
COc1ccc(CCNC(=O)C(=O)Nc2nccs2)cc1OC | -1 | 2 | -1% | 10% | 0%
CCOc1cc(NC(=S)Nc2ccccc2OC)c(OCC)cc1NC(=O)c1ccccc1C | -30 | ? | 2.2µM* | 1.8µM* | -4%
Cc1cc(C(=O)NC(=S)Nc2ccccc2N2CCCC2)ccc1[N+](=O)[O-] | -9 | -2 | 3.2µM* | 2.5µM* | -6%
COc1ccccc1CCNC(=O)C(=O)NCC1OCCN1S(=O)(=O)c1ccc(Br)cc1 (stereo not drawn) | -1 | 13 | 35µM* | ? | 3%
Cc1nnc(N/N=C/c2ccc([N+](=O)[O-])cc2)n1N | -68* | ? | -14% | ? | 0%
Cc1nn(CC(=O)Nc2ccc(S(N)(=O)=O)cc2)c(=O)c2ccccc12 | 19 | 10 | -2% | -29% | /
O=C(c1ccc(Cn2c(=S)[nH]c3ccccc3c2=O)cc1)N1CCN(c2ccccn2)CC1 | -18 | -3 | ? | 11µM* | -1%
Cc1ccc(N2CC(C(=O)Nc3ccc4c(c3)OCO4)CC2=O)cc1C (stereo not drawn) | 3 | -11 | 1% | -8% | -9%
COc1ccc(CCNC(=O)C(=O)NCC2OCCN2S(=O)(=O)c2cccs2)cc1 (stereo not drawn) | 3 | -5 | -12% | 17% | -8%
Cc1cc(C)cc(Oc2ccccc2/C=N\O)c1 | -3 | -4 | 11µM* | ? | -18%
NC(=O)c1cccc(C(N)=O)n1 | -11 | / | 20% | -12% | -7%
CCCCC(=O)NC(=S)Nc1c(C)cc(Br)cc1C | 4 | / | ? | 5.6µM* | -3%
COc1ccc(Cl)cc1NC(=O)CC1CCCC1 | 24 | 13 | -14% | 8% | 4%
CCN(CC)c1ccc(C(=S)NC2CCCCC2)cc1 | ? | -11 | 14µM* | 8.9µM* | -5%
CC(C)OCCCn1c(-c2ccc(Br)cc2)c[nH]c1=S | -2 | -28 | 2.8µM* | 1µM* | 4%
SMILES | Six1-Eya2 inh | CtBP-E1A blk | VP16 counter | RORg inh | PKM2 activator
COc1ccc(/C=N/Nc2nc(-c3ccc(C)cc3)c(NC(C)=O)s2)cc1OC | 4 | 8 | -7% | -19% | 10µM*
COc1ccc(CNC(=O)N2CCN(S(=O)(=O)c3ccccc3)CC2)cc1 | -4 | 0 | -7% | 10% | /
S=C(NCc1ccc(Cl)cc1Cl)NC1CCCCC1 | -1 | -9 | 16µM* | 5.6µM* | 5%
Nc1ccc2c(c1)Cc1c(F)cccc1-2 | -10 | 3 | / | / | /
Cc1ccc(NC(=S)NNc2ncc(C(F)(F)F)cc2Cl)cc1 | -2 | -11 | 11µM* | 13µM* | -17%
O=C(CN1C(=O)NC2(CCCc3ccccc32)C1=O)NCc1ccc(Cl)cc1Cl (stereo not drawn) | 1 | 3 | / | / | 3%
O=C(c1ccccn1)c1conc1C(=O)c1ccc(Br)cc1 | 8 | 4 | ? | 13µM* | -4%
CC(NC(=O)CCn1ccc2cc(S(=O)(=O)N3CCCC3)ccc21)c1ccccc1 (stereo not drawn) | -2 | 1 | 3% | 18% | /
O=C(NN=C1CCCC1)c1ccc(O)cc1O | -15 | -12 | 11µM* | 7.9µM* | -4%
CCOc1ccc2nc(N/C(N)=N/C(=S)Nc3cccc(OC)c3)nc(C)c2c1 | -4 | -8 | ? | 0.79µM* | 5%
CCCCn1c(-c2csc(CC)c2)n[nH]c1=S | 2 | 0 | ? | 0.79µM* | -4%
COC(=O)N/N=C/c1ccc(Oc2ccccc2)cc1 | 0 | -13 | 10% | 19% | 0%
CCCN(CCC)c1nc(-c2ccccn2)nc2ccccc12 | ? | ? | 5µM* | 3.5µM* | /
COc1ccc(NC(=S)NCCc2c[nH]c3ccccc23)cc1 | -3 | -7 | 13µM* | 14µM* | 7%
CCc1nc(N2CCN(C(=O)CCl)CC2)c2c3c(sc2n1)CC(C)CC3 (stereo not drawn) | -3 | 3 | ? | 16µM* | -3%[11.5 µM]
C/C(=N/Nc1ncc(C(F)(F)F)cc1Cl)c1ccncc1 | -11 | 6 | ? | ? | 25%
CCc1nn(CC(=O)NCCCc2ccccc2)c(=O)c2cc3cc(F)ccc3n12 | 4 | -2 | 1% | -5% | /
O=C(CSCc1ccccc1)N/N=C/c1cc2c(cc1Br)OCO2 | -11 | -8 | 11µM* | ? | 0%
O=C(CSc1ccc(Cl)cc1)Nc1nnc(-c2ccco2)o1 | ? | -7 | / | / | /
Cc1ccc(Nc2nnc(SCC(=O)c3ccc(Br)s3)s2)c(C)c1 | -11 | -18 | ? | 35µM* | 0%
CCN1CCN(C(=O)Cn2cnc3sc(C)c(S(=O)(=O)N4CCN(c5ncccn5)CC4)c3c2=O)CC1 | 0 | 6 | -1% | 6% | -2%
Cc1ccc2ccccc2c1[N+](=O)[O-] | / | / | -5% | 4% | /
